The text below walks through data of PubChem BioAssay.

Active and inactive are the calls of the source. Unless noted, how the calls were made is not given here.

Test [1] is described as follows: HepG2 liver cancer cell viability effects, profiling panel, resazurin fluorescence, 24 h, PK04 Diversity Set (AID 1172). Further: test concentration not given here. The conditions noted are these: higher = more signal. On the technique in general: Resazurin is reduced to fluorescent resorufin, in cell work by metabolically active cells.
Test [2] in a line: basal S. cerevisiae growth modulation, no modifier, primary screen, OD600, strain BY4716, 24 h, basal condition (AID 1173). The conditions noted are these: OD600, 24 h, higher = more signal, called active from +8 up or from −8 down.
A short description of test [3]: MM1S myeloma cell viability, profiling panel, resazurin fluorescence, basal, 24 h, PK04 Diversity Set (AID 1174).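 Further: MM1S multiple myeloma cell line; test concentration not given here.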 The conditions noted are these: higher = more signal, called active from +8 up or from −8 down.
Test [4] deals with Dihydroorotate dehydrogenase (quinone), mitochondrial (Plasmodium falciparum (isolate 3D7)) (UniProt Q08210). The experiment in a line: PfDHODH enzyme inhibitors, primary screen, biochemical, C-terminal His tag, absorbance 600 nm (AID 1175).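 Further: recombinant parasite enzyme with a five histidine tag at its C terminus; test concentration not given here.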 The conditions noted are these: DCIP absorbance 600 nm, higher = more signal, called active from +8 up or from −8 down.
Test [5] is described as follows: P. aeruginosa biofilm formation inhibitors, primary screen, strain PAO1, LB-PBS medium, absorbance 600 nm (AID 1176). Further: test concentration not given here. Particulars: P. aeruginosa PAO1 growth/biofilm, A600, 12 h; higher = more signal.
The nature of test [6]: S. cerevisiae RM11-1a growth modifiers, primary screen, strain RM11-1a, OD600, basal, 24 h (AID 1177).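 Further: cultures grown under basal conditions with no added stressor; test concentration not given here.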 The conditions noted are these: OD600, 24 h, higher = more signal, called active from +8 up or from −8 down.
Test [7] is described as follows: E. coli acrAB mutant growth effects, primary screen, E. coli filamentation inducers, strain DRC39, OD650, 24 h (AID 1178).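 Further: growth measured as culture turbidity by optical density at 650 nm; test concentration not given here.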 The conditions noted are these: higher = more signal, called active from +8 up or from −8 down.
Test [8] is described as follows: E. coli acrAB mutant growth effects, primary screen, E. coli filamentation inducers, strain DRC39, OD650, 48 h (AID 1179).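 Further: screen aims at cell division blockers that make cells filament.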 Particulars: E. coli DRC39 delta-acrAB growth, higher = more signal, called active from +8 up or from −8 down.
A short description of test [9]: RPMI8226 myeloma cell viability, profiling panel, resazurin fluorescence, basal, 24 h, PK04 Diversity Set (AID 1180).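 Further: RPMI8826 multiple myeloma cell line at 5000 cells per well; test concentration not given here.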 The conditions noted are these: higher = more signal.
Test [10] deals with E3 ubiquitin-protein ligase XIAP (Homo sapiens) (UniProt P98170). As to the kind of experiment: XIAP binders, primary screen, biophysical, small-molecule microarray, fluorescence 635 nm (AID 1181).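 Further: score merges 667 nm emission and signal to noise over triplicate slides.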 Particulars: small-molecule microarray binding, higher = more signal.
Sequence of E3 ubiquitin-protein ligase XIAP (Homo sapiens) (P98170 whole entry, looked up): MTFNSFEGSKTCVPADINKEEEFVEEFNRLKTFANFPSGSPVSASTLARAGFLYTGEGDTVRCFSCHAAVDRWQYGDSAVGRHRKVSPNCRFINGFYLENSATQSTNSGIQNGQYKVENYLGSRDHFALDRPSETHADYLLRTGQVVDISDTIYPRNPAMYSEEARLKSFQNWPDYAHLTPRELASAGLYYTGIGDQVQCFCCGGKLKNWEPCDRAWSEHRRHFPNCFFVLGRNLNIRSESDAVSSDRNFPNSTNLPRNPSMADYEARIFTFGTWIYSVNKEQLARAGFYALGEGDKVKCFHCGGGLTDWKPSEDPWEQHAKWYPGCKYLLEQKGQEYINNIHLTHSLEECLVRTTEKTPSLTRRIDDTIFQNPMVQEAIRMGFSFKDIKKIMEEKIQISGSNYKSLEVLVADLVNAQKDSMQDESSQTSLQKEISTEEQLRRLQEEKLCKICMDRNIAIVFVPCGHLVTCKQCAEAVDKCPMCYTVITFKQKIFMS

Sequence of Dihydroorotate dehydrogenase (quinone), mitochondrial (Plasmodium falciparum (isolate 3D7)) (Q08210 whole entry, looked up): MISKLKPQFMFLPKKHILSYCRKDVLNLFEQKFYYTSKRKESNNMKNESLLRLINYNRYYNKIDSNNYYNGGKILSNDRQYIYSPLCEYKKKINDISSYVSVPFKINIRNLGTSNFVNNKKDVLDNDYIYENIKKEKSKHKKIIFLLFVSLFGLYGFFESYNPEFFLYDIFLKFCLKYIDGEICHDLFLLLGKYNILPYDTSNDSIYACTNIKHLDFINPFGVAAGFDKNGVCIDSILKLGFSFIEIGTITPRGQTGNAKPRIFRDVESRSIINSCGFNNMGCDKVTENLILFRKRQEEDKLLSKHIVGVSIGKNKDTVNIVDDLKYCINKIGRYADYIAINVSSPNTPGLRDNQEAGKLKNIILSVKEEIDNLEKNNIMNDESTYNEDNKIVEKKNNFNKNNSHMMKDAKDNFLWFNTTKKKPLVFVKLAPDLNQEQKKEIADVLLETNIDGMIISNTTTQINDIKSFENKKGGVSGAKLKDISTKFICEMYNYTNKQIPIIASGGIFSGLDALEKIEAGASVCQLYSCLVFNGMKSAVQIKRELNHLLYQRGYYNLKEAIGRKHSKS

Regarding `CC(CO)N1C(=O)[C@@H]2[C@H]3C(=O)OCC=C[C@H]3OC23C=CCN(c2ccc(Cl)cc2)C(=O)[C@@H]13` (stereo not given in full), the z-score is 0.909 in test [1]; -0.414 (inactive) in test [2]; 0.675 (inactive) in test [3]; -0.897 (inactive) in [5]; 0.0289 (inactive) in test [6]; 0.864 (inactive) in [7]. Also, the z-score in [8] was 0.734 (inactive); in test [9], 0.282. Besides, the figures for the composite z-score in test [4] and in test [10] were -0.647 (inactive) and -0.394, respectively.
With `CC1(C)C(=O)C(c2ccccc2)=C2CN3C(=O)N(CCc4ccccc4)C(=O)C3(Cc3ccc(C(F)(F)F)cc3)C=C21` (stereo not given), the z-score in test [1] is -0.967; in [2], 1.72 (inactive); in [3], -1.33 (inactive); in test [5], 0.0539 (inactive); in test [6], 1.9 (inactive); in test [7], -1.01 (inactive). For the same molecule, the z-score in [8] was -0.756 (inactive); in test [9], -1.03. Moreover, the composite z-score is 0.46 (inactive) in test [4] and 0.0322 in test [10].
Consider `COC(=O)[C@@]1(Cc2ccccc2)[C@H]2c3cc(C(=O)N(C)C)n(CCn4cc([N+](=O)[O-])nc4C)c3C[C@H]2CN1C(=O)c1ccccc1`, for which the z-score in test [1] is 0.002; in test [2], 0.815 (inactive); in test [3] it was -0.271 (inactive); in [5], 1.41 (inactive); in [6], -0.68 (inactive); in [7], -0.211 (inactive). The z-score in test [8] was 0.145 (inactive); in [9], 0.413. Besides, the composite z-score in [4] is -0.831 (inactive); in test [10] it was 1.01.
For the molecule `C=CCNC(=O)[C@@H]1[C@H]2C(=O)O[C@H](c3ccccc3)[C@H](c3ccccc3)N2[C@H](c2ccc(OCCO)cc2)[C@@]12C(=O)N(C(=O)OCCOC)c1ccc(C#CCCO)cc12`, the z-score in test [1] was 0.266; in test [2], -0.153 (inactive); in test [3], 0.423 (inactive); in test [5], 2.16 (inactive); in [6], 1.55 (inactive); in test [7], 0.756 (inactive). In addition, the z-score is 0.298 (inactive) in [8] and 1.04 in test [9]. Besides, the composite z-score in test [4] was -0.767 (inactive); in test [10] it was -0.0161.
On to `COc1cc(NN2C(C(O)c3cc(OC)c(OC)c(OC)c3)C=CC3C(=O)N(c4ccccc4)C(=O)C32)cc(OC)c1OC` (stereo not given), for which the z-score was -1.95 in test [1]; 0.585 (inactive) in test [2]; -1.19 (inactive) in test [3]; 0.366 (inactive) in [5]; -0.147 (inactive) in test [6]; -0.585 (inactive) in [7]. The z-score in [8] was -0.511 (inactive); in test [9], -1.71. For the same molecule, the composite z-score in test [4] was -1.42 (inactive); in test [10] it was 0.074.
In the case of `C=C[C@@H](OC)[C@H](OC(=O)Nc1ccc(SC)cc1)c1ccc(OCCO)cc1`, the z-score was -0.8 in test [1]; -0.88 (inactive) in [2]; -0.415 (inactive) in [3]; 0.838 (inactive) in test [5]; 0.884 (inactive) in test [6]; -0.967 (inactive) in test [7]. Also, the z-score in test [8] was -1.5 (inactive); in [9], -0.306. In addition, the composite z-score in test [4] is -0.915 (inactive); in test [10], -0.0918.
For `COC(=O)[C@@]1(Cc2ccc(F)cc2)[C@H]2c3cc(C(=O)N(C)C)n(Cc4ccc(O)c(OC)c4)c3C[C@H]2CN1C(=O)c1ccccc1`, the z-score was -0.338 in test [1]; 1.15 (inactive) in test [2]; 0.0463 (inactive) in test [3]; 1.72 (inactive) in test [5]; 0.301 (inactive) in test [6]; 0.373 (inactive) in test [7]. The z-score was -1.35 (inactive) in test [8] and -0.997 in [9]. In addition, the composite z-score was -0.764 (inactive) in [4] and 0.0812 in test [10].
`CC(=O)NCCCC[C@@H]1NC(=O)[C@@H]2C[C@H](C(=O)NCCCCCCN)[C@H](c3cccc(OCCO)c3)N2C1=O`: the z-score in test [1] was -0.55; in test [2], -0.652 (inactive); in [3], -0.152 (inactive); in [5] it was -0.0617 (inactive); in [6], -0.158 (inactive); in [7], -0.0095 (inactive). Besides, the z-score was 0.211 (inactive) in test [8] and -0.257 in test [9]. Besides, the figures for the composite z-score in test [4] and in test [10] were 0.23 (inactive) and 0.0896, respectively.
For `NC(=O)[C@@H]1[C@H]2C(=O)O[C@H](c3ccccc3)[C@H](c3ccccc3)N2[C@H](c2ccc(OCCO)cc2)[C@@]12C(=O)Nc1ccc(C#CCCO)cc12`, the z-score in [1] is -0.632; in test [2], -0.349 (inactive); in [3], -0.729 (inactive); in [5], 1.42 (inactive); in test [6], 1.27 (inactive); in test [7], 0.544 (inactive). Also, the z-score is 0.721 (inactive) in test [8] and -0.83 in [9]. The composite z-score was -1.26 (inactive) in test [4] and 0.216 in test [10].
`COC(=O)[C@@]1(Cc2ccc(F)cc2)[C@H]2c3cc(C(=O)N4CCCC4)n(C)c3C[C@H]2CN1C(=O)c1ccccc1`: the z-score in test [1] is 0.0015; in test [2], -1.24 (inactive); in test [3], -0.698 (inactive); in test [5] it was 0.523 (inactive); in [6], 0.309 (inactive); in [7] it was -0.359 (inactive). Besides, the z-score in [8] was -0.482 (inactive); in test [9] it was -0.069. The composite z-score was -0.316 (inactive) in test [4] and 0.49 in test [10].
`COc1ccc(C(O)C2C=CC3C(=O)N(c4ccccc4)C(=O)C3N2Nc2ccc(C(C)C)cc2)c2ccccc12` (stereo not given): the z-score in [1] was -2.57; in test [2], -1.62 (inactive); in [3] it was -0.871 (inactive); in [5], 1.8 (inactive); in test [6], 0.427 (inactive); in [7] it was 0.0571 (inactive). In addition, the z-score was 0.313 (inactive) in [8] and -0.208 in test [9]. In addition, the figures for the composite z-score in test [4] and in [10] were 0.183 (inactive) and 0.349, respectively.
Turning to `COc1ccc([Si](C)(C)[C@H]2[C@H](CCO)O[C@@]3(C(=O)N(Cc4ccc(N5C(=O)c6ccccc6Oc6ccccc65)cc4)c4ccccc43)[C@@H]2C)cc1`, the z-score in test [1] is -1.49; in [2], 0.884 (inactive); in test [3] it was -3.52 (inactive); in test [5], 2.72 (inactive); in [6], 4.11 (inactive); in test [7] it was 1.78 (inactive). Also, the z-score in [8] is 0.987 (inactive); in test [9], -3.67. Further, the composite z-score in [4] is 0.198 (inactive); in test [10] it was -0.115.
For `Cc1ccccc1C(O)C1C=CC2C(=O)N(c3ccccc3)C(=O)C2N1Nc1ccc([N+](=O)[O-])cc1` (stereo not given), the z-score in test [1] is -0.368; in test [2], -0.14 (inactive); in [3] it was -0.327 (inactive); in test [5] it was 1.29 (inactive); in test [6], -0.0035 (inactive); in [7] it was -0.328 (inactive). Also, the values for the z-score in [8] and in test [9] were -0.316 (inactive) and -0.0045, respectively. Moreover, the composite z-score in test [4] is 0.718 (inactive); in [10], 0.167.
